IL1B secr inh – qHTS for Inhibitors of Inflammasome Signaling: IL-1-beta AlphaLISA Primary Screen; THP-1 LPS/ATP IL-1B secretion, AlphaLISA, 16 h; active compounds read low; activity change, % at 57.5 µM; 360,000 tested, 4.7% active; AID 743279, 2014; in the data active = activity change below about -50%; inconclusive = mostly about -30% to -49%; note: % is set by controls: 0 for no effect and ±100 for the full control effect
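THP-1 cells pretreated 1 hr with compounds (up to 57.5 uM final), then stimulated with LPS (250 ng/mL final) plus ATP (1.25 mM final); secreted IL-1B measured by AlphaLISA after 16 hr, decreased signal indicating inhibition.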
MCF10A rereplic – A quantitative high throughput screen for small molecules that induce DNA re-replication in MCF 10a normal breast cells; MCF 10A DNA re-replication, Hoechst nuclear intensity, 48 h; Potency, µM (titrated, usually from 46.1 µM), without a hit: at the highest dose activity, positive = re-replication, hits mostly activators; 350,000 tested, 2.9% active; AID 624296, 2012; note: potency is the fitted concentration of half-maximal effect; % of control where 0% means no effect; nearly all actives have a fitted effect of over 50% in size
SW480 rerep – A quantitative high throughput screen for small molecules that induce DNA re-replication in SW480 colon adenocarcinoma cells. SW480 DNA re-replication, Hoechst DNA content imaging, 48 h. 340,000 tested, 1.8% active. Potency, µM (titrated, usually from 46.1 µM), without a hit: at the top dose re-replication activation, actives largely listed as activators; note: potency is the fitted concentration of half-maximal effect; % of control where 0% means no effect; nearly all actives have a fitted effect of over 55% in size
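Quantitative HTS format with DMSO vehicle controls; 48 hr drug incubation at 37 C, then 40 min Hoechst staining and scanning imager measurement at 405 nm excitation.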
KB-V1 cytotox – qHTS assay for MDR1-selective chemotherapeutics: Primary screen using the drug-selected MDR subline cells KB-V1; KB-V1 MDR cells viability, CellTiter-Glo, 72 h; Potency, µM (highest dose often 46.1 µM), most hits filed as cytotoxic; 400,000 tested, 3.4% active; note: potency is the fitted concentration of half-maximal effect; % is set by controls: 0 for no effect and ±100 for the full control effect; nearly all actives have a fitted effect of over 60% in size
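Readout: CellTiter-Glo luminescence, 10 min after addition. Cells: KB-V1 MDR subline, 72 h at 37 degrees C with compound. Analysis: corrected, normalized data fitted to concentration-effect curves.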
KB-3-1 tox – qHTS assay for MDR1-selective chemotherapeutics: Primary screen using the parental adenocarcinoma cell KB-3-1; 400,000 tested, 1.4% active; Potency, µM (highest dose often 46.1 µM), usual class: cytotoxic; KB-3-1 viability, CellTiter-Glo ATP luminescence, 72 h; AID 1347075, 2019; note: potency is the fitted concentration of half-maximal effect; % is set by controls: 0 for no effect and ±100 for the full control effect; nearly all actives have a fitted effect of over 60% in size
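Screening of KB-3-1 cells (DMEM, 10% FBS, phenol-red free) ran from lowest to highest compound concentration; after 72 h at 37 °C viability was read luminescently and curves fitted.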
* hit, by the source's call; i = inactive; ? = inconclusive; nt = not tested or not shown; [ ] = remark or other dose. Sampled rows, rich in hits. Any-hit rate of the full collection: about 9.9%. Unless noted, calls come from the whole dose curve; as a rule, active = well fitted curve in the direction sought with a large enough effect; inconclusive = small, poorly fitted or top-dose-only effect, or another doubt; inactive = no such curve, though single readings can be large; an effect the other way counts as inactive or inconclusive.

SMILES	IL1B secr inh	MCF10A rereplic	SW480 rerep	KB-V1 cytotox	KB-3-1 tox
Cc1ccc(C(=O)N/C(=C\c2ccc(-c3ccc(Br)cc3)o2)C(=O)NCCCN(C)C)cc1	-77*	?	7.3µM*	?	5.8µM*
O=C(C=Cc1ccccn1)c1ccccc1O	-94*	?	?	?	?
Cc1ccn2cc(-c3ccc(NC(=O)c4ccco4)cc3)nc2c1	-92*	?	?	i	i
O=C(Nc1cccc([S+](=O)([O-])Nc2ccccc2F)c1)c1ccccc1	nt	nt	nt	i	i
CC1(C)CC(=O)c2sc(N3CCCCC3)nc2C1	2	-5%	-11%	i	i
CCOC(=O)C1(CCOC)CCN(Cc2nc(-c3cccs3)oc2C)CC1	18	-2%	?	i	i
CC[C@@H]1CC=C[C@H]2[C@H]1C(=O)N(Cc1ccccc1)[C@H]2c1ccoc1	-107*	8.2µM*	2%[9.22 µM]	?	15µM*
CCCCCCOc1ccc(NC(=O)CC2C(=O)N(CC)C(=S)N2Cc2ccco2)cc1 (stereo not given)	-101*	18µM*	?	i	?
COc1ccc(-c2csc(NC(=O)c3ccccc3S(C)(=O)=O)n2)cc1	-95*	-7%	1%	?	i
CSc1cccc(N2CC(C(=O)N(Cc3nnc(-c4ccccc4Cl)o3)C3CC3)CC2=O)c1 (stereo not given)	-17	19%	5%	i	i
COc1ccccc1OC(C)C(=O)Nc1nc(-c2ccc(S(=O)(=O)N3CCOCC3)cc2)cs1 (stereo not given)	0	?	7%	4.6µM*	i
CCOC(=O)c1sc(NC(=O)C2CC(=O)N(c3ccc(C)cc3)C2)nc1C (stereo not given)	-18	20%	4%	i	i
c1ccc(Oc2nc(-c3ccccn3)nc3ccccc23)cc1	?	?	21µM*	i	?
O=C(Nc1cc(Sc2ccccn2)cc([N+](=O)[O-])c1)c1ccc(Cl)cc1	-66*	?	-3%	?	21µM*
Cc1oc(-c2cccs2)nc1CN1CCN(C2CCCC2)C(CCO)C1 (stereo not given)	2	21%	-2%	i	i
CCOC(=O)c1sc(NC(=O)c2ccc(Cl)s2)cc1C	?	?	-5%	i	i
CC(O)(c1ccc(F)c(F)c1)c1nc(-c2ccoc2)cs1 (stereo not given)	-17	nt	nt	i	i
O=C(c1cccc(S(=O)(=O)N2CCOCC2)c1)N1CCN(C/C=C/c2ccccc2)CC1	7	?	13%	nt	nt
c1csc(-c2nnc(N3CCCCCC3)c3ccccc23)c1	0	?	12%	i	i
Fc1ccc(N2N=C(c3cccs3)CC2c2ccccc2)cc1 (stereo not given)	9	2.6µM*	5.8µM*	i	i
CN(C)CCOCCOc1ccc(Cl)cc1C(C)(C)C	-56*	12%	?	?	i
Nc1[nH]c(=O)[nH]c(=O)c1N=Nc1ccccc1Cl	10	23µM*	-9%	?	i
CCOC(=O)c1cc(S(=O)(=O)N2CCN(c3ccc(C)cc3C)CC2)[nH]n1	nt	nt	nt	i	i
CCN(CC)c1ccc(NC(=O)OC)cc1	-13	-1%	-2%	i	i
Cc1nc(NC(C)C)c2cnn(CCc3ccccc3)c2n1	-18	21µM*	4%	?	i
SMILES	IL1B secr inh	MCF10A rereplic	SW480 rerep	KB-V1 cytotox	KB-3-1 tox
COc1ccc(N2CCN(CCC(=O)c3ccc4ccccc4c3)CC2)cc1	?	10µM*	?	?	i
O=C(Nc1ccccc1Br)c1cccc2ccccc12	7	6%	0%	i	i
CCOC(=O)c1cc2nc(Nc3ccc(OC)cc3)sc2s1	-1	4.6µM*	?	i	i
CCOC(=O)C(NC(=O)c1cccc(Cl)c1)(OCc1ccc(F)cc1)C(F)(F)F (stereo not given)	-100*	17%	-3%	i	?
C=CC[C@@H](CC(=O)NCCO)C(=O)N[C@@H](COC(=O)[C@@H](CC=C)Cc1ccc(F)cc1)Cc1c[nH]c2ccccc12	-55*	?	0%	i	i
O=C(Nc1ccc(CN2CCOCC2)cc1)c1ccc(N2CCCC2)c([N+](=O)[O-])c1	-72*	-39%	5%	?	i
C=CCSc1nc(-c2ccc3c(c2)OCO3)cc(C(F)(F)F)c1C#N	0	15%	7.3µM*	i	i
CN(C)CCn1c2c(c(SCC(=O)Nc3cccc4ccccc34)nc1=O)CCC2	?	1%	9%	i	i
COc1ccc2cc(C3CC=C(CO)CN3S(=O)(=O)c3ccccc3[N+](=O)[O-])n(C(=O)OC(C)(C)C)c2c1 (stereo not given)	-17	nt	nt	?	i
OCCNc1nc(Nc2ccc(O)cc2)nc2ccccc12	nt	5%	11%	i	i
O=C1[C@H]2[C@@H](c3ccc(F)cc3)N3C(=O)N(c4cccc(Cl)c4)C(=O)[C@@]3(Cc3ccccc3)[C@H]2C(=O)N1C1CCCCC1	-50*	9%	4%	i	i
O=C(Nc1cccc(NC(=O)c2cccs2)c1)c1ccco1	-4	10%	-9%	15µM*	i
O=C(Nc1ccc(Cl)c([N+](=O)[O-])c1)ONC1=NCCCCC1	-53*	-6%	-1%	i	i
O=C(Nc1ccc(N2CCN(C(=O)c3ccccc3)CC2)cc1)c1cc2ccccc2o1	-97*	10%	-5%	?	?
COc1ccc(S(=O)(=O)N(CC(=O)Nc2ccc3c(c2)OCO3)c2ccc(C)cc2)cc1	nt	nt	nt	i	i
N#CC1=C(N)Oc2cc(Nc3ccccc3)ccc2C1c1ccncc1 (stereo not given)	-78*	?	16µM*	i	?
O=C(/C=C/c1ccc(O)cc1)c1ccccc1	?	?	30%	i	i
C=CCn1c(=O)c(C(=O)Nc2ncccc2C)c(O)c2ccccc21	-8	nt	nt	i	i
CCNc1nc(N)c(C(=O)C23CC4CC(CC(C4)C2)C3)s1	11	0%	21%	i	i

Screening data (PubChem)
